{"source": "the supplement of paper PMC6658780", "system": "Escherichia coli ATCC BAA-2469", "experiment": "percent growth inhibition of drug + antibiotic vs DMSO control; higher = more growth inhibition", "method": "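Prestwick drugs tested at 20 uM and 7 uM with an antibiotic at 0.125x MIC (16 mg/L when MIC >128 mg/L) against E. coli ATCC BAA-2469 (NDM-1) in CAMHB, 384-well plates, duplicate runs. Percent growth inhibition was computed from OD600 (24 h minus 0 h) relative to DMSO wells. Drug + DMSO-only wells are also given. […]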", "key": {"[1]": {"conditions": "antibiotic (0.125x MIC): ciprofloxacin, 7 µM"}, "[2]": {"conditions": "antibiotic (0.125x MIC): ciprofloxacin, 20 µM"}, "[3]": {"conditions": "antibiotic (0.125x MIC): gentamicin, 7 µM"}, "[4]": {"conditions": "antibiotic (0.125x MIC): gentamicin, 20 µM"}, "[5]": {"conditions": "antibiotic (0.125x MIC): meropenem, 7 µM"}, "[6]": {"conditions": "antibiotic (0.125x MIC): meropenem, 20 µM"}}, "note": "Where a name gives a salt, the structure may show the parent alone. ± gives the standard deviation of the averaged measurements."}
{"molecule": "COC(=O)N/N=C/c1c[n+]([O-])c2ccccc2[n+]1[O-]", "note": "[Carbadox]", "values": [{"measurement": "percent growth inhibition", "setting": "[1]", "result": "35.21 ± 0.15", "unit": "%"}, {"measurement": "percent growth inhibition", "setting": "[2]", "result": "68.9 ± 6.1", "unit": "%"}, {"measurement": "percent growth inhibition", "setting": "[3]", "result": "46.5 ± 17", "unit": "%"}, {"measurement": "percent growth inhibition", "setting": "[4]", "result": "85 ± 3.9", "unit": "%"}, {"measurement": "percent growth inhibition", "setting": "[5]", "result": "39.9 ± 16", "unit": "%"}, {"measurement": "percent growth inhibition", "setting": "[6]", "result": "78.3 ± 7.7", "unit": "%"}]}
{"molecule": "C[C@H]1[C@H](NC(=O)/C(=N\\OC(C)(C)C(=O)O)c2csc(N)n2)C(=O)N1S(=O)(=O)O", "note": "[Aztreonam]", "values": [{"measurement": "percent growth inhibition", "setting": "[1]", "result": "0.0872 ± 14", "unit": "%"}, {"measurement": "percent growth inhibition", "setting": "[3]", "result": "24.6 ± 5.5", "unit": "%"}, {"measurement": "percent growth inhibition", "setting": "[4]", "result": "81.2 ± 19", "unit": "%"}, {"measurement": "percent growth inhibition", "setting": "[5]", "result": "14.9 ± 16", "unit": "%"}]}
{"molecule": "Cc1nnc(NS(=O)(=O)c2ccc(N)cc2)s1", "note": "[Sulfamethizole]", "values": [{"measurement": "percent growth inhibition", "setting": "[1]", "result": "9.62 ± 10", "unit": "%"}, {"measurement": "percent growth inhibition", "setting": "[2]", "result": "4.47 ± 6", "unit": "%"}]}
{"molecule": "O=C(N[C@H](CO)[C@H](O)c1ccc([N+](=O)[O-])cc1)C(Cl)Cl", "note": "[Chloramphenicol]", "values": [{"measurement": "percent growth inhibition", "setting": "[1]", "result": "18.4 ± 4.5", "unit": "%"}, {"measurement": "percent growth inhibition", "setting": "[2]", "result": "92.4 ± 9.2", "unit": "%"}, {"measurement": "percent growth inhibition", "setting": "[3]", "result": "38.6 ± 9.3", "unit": "%"}, {"measurement": "percent growth inhibition", "setting": "[4]", "result": "102 ± 3.6", "unit": "%"}, {"measurement": "percent growth inhibition", "setting": "[5]", "result": "40.2 ± 7", "unit": "%"}, {"measurement": "percent growth inhibition", "setting": "[6]", "result": "89.3 ± 10", "unit": "%"}]}
{"molecule": "O=C1c2c(O)ccc(O)c2C(=O)c2c(NCCNCCO)ccc(NCCNCCO)c21", "note": "[Mitoxantrone dihydrochloride]", "values": [{"measurement": "percent growth inhibition", "setting": "[1]", "result": "6.59 ± 1.5", "unit": "%"}, {"measurement": "percent growth inhibition", "setting": "[2]", "result": "52.9 ± 1.9", "unit": "%"}]}
{"molecule": "Nc1nc(F)nc2c1ncn2[C@@H]1O[C@H](CO)[C@@H](O)[C@@H]1O", "note": "[Fludarabine]", "values": [{"measurement": "percent growth inhibition", "setting": "[1]", "result": "36.5 ± 11", "unit": "%"}, {"measurement": "percent growth inhibition", "setting": "[2]", "result": "58.8 ± 3.8", "unit": "%"}, {"measurement": "percent growth inhibition", "setting": "[3]", "result": "31.6 ± 1.3", "unit": "%"}, {"measurement": "percent growth inhibition", "setting": "[4]", "result": "65.8 ± 12", "unit": "%"}, {"measurement": "percent growth inhibition", "setting": "[5]", "result": "28.2 ± 5.7", "unit": "%"}, {"measurement": "percent growth inhibition", "setting": "[6]", "result": "64.4 ± 8", "unit": "%"}]}
{"molecule": "O=C1NCCN1c1ncc([N+](=O)[O-])s1", "note": "[Niridazole]", "values": [{"measurement": "percent growth inhibition", "setting": "[1]", "result": "45 ± 5.1", "unit": "%"}, {"measurement": "percent growth inhibition", "setting": "[2]", "result": "86.8 ± 14", "unit": "%"}, {"measurement": "percent growth inhibition", "setting": "[3]", "result": "30.939 ± 0.024", "unit": "%"}, {"measurement": "percent growth inhibition", "setting": "[4]", "result": "99.9 ± 3.3", "unit": "%"}, {"measurement": "percent growth inhibition", "setting": "[5]", "result": "42.4 ± 9.2", "unit": "%"}, {"measurement": "percent growth inhibition", "setting": "[6]", "result": "85.3 ± 15", "unit": "%"}]}
{"molecule": "CN(C)c1ccc(O)c2c1C[C@H]1C[C@H]3[C@H](N(C)C)C(O)=C(C(N)=O)C(=O)[C@@]3(O)C(O)=C1C2=O", "note": "[Minocycline hydrochloride]", "values": [{"measurement": "percent growth inhibition", "setting": "[1]", "result": "36.9 ± 6.3", "unit": "%"}, {"measurement": "percent growth inhibition", "setting": "[2]", "result": "101 ± 3.3", "unit": "%"}, {"measurement": "percent growth inhibition", "setting": "[3]", "result": "38.6 ± 5.5", "unit": "%"}, {"measurement": "percent growth inhibition", "setting": "[4]", "result": "84.6 ± 15", "unit": "%"}]}
{"molecule": "Cc1c(N(C)C)c(=O)n(-c2ccccc2)n1C", "note": "[Amidopyrine]", "values": [{"measurement": "percent growth inhibition", "setting": "[3]", "result": "0.636 ± 5.5", "unit": "%"}]}
{"molecule": "CO/N=C(\\C(=O)N[C@@H]1C(=O)N2C(C(=O)O)=C(COC(N)=O)CS[C@H]12)c1ccco1", "note": "[Cefuroxime sodium salt]", "values": [{"measurement": "percent growth inhibition", "setting": "[3]", "result": "-0.221 ± 4.4", "unit": "%"}]}
{"molecule": "NC(=O)N/N=C/c1ccc([N+](=O)[O-])o1", "note": "[Nitrofural]", "values": [{"measurement": "percent growth inhibition", "setting": "[3]", "result": "8.48 ± 6.7", "unit": "%"}, {"measurement": "percent growth inhibition", "setting": "[5]", "result": "4.64 ± 4", "unit": "%"}]}
{"molecule": "CC[C@H]1OC(=O)[C@H](C)[C@@H](O[C@H]2C[C@@](C)(OC)[C@@H](O)[C@H](C)O2)[C@H](C)[C@@H](O[C@@H]2O[C@H](C)C[C@H](N(C)C)[C@H]2O)[C@](C)(O)C[C@@H](C)CN(C)[C@H](C)[C@@H](O)[C@]1(C)O", "note": "[Azithromycin]", "values": [{"measurement": "percent growth inhibition", "setting": "[5]", "result": "20.7 ± 7.2", "unit": "%"}, {"measurement": "percent growth inhibition", "setting": "[6]", "result": "50.1 ± 20", "unit": "%"}]}
